Molecules are shown by their SMILES. Screen size: about 52,000 compounds; about 1,700 (3.3%) were called active. The sample as a whole holds a higher share of actives than the screen did. Unmarked numbers belong to inactive results. Rule as the data show it: active = survival mostly below about 52% (no sharp cut-off); inactive = mostly above about 56%.

This assay concerns Wild type. In words: growth inhibition of S. aureus wild type versus tarO mutant, primary screen, teichoic acid synthesis inhibitors, RN4220, OD600 (AID 463173). The conditions noted are these: S. aureus RN4220 wild type/DeltatarO growth, OD600, 18 h, hits give low values, screened at 18.75 µg/mL (by protocol).
As to `Cc1ccc(CNc2nc3ccccc3c3nc(-c4cccc(C)c4)nn23)cc1`, the survival is 26%.
The value for `CCOc1ccc(CNC(=O)CCS(=O)(=O)c2cc3c4c(c2)CCN4C(=O)CC3)cc1` was 71%; that for `CCOC(=O)CSc1ccc2nnc(CCNS(=O)(=O)c3ccccc3)n2n1` was 87%; that for `COc1ccc(-c2nc3ccccc3n2Cc2ccccc2)cc1` was 0% (active).
For `O=C(CN1C2=NCCN2c2ccccc21)C12CC3CC(CC(C3)C1)C2`, the survival is 98%.
The value for `CCc1ccccc1NC(=O)Cn1nc2c3cc(F)ccc3n(Cc3cccc(C)c3)cc-2c1=O` was 71%.
As for `CCOC(=O)c1c(NC(=O)COc2cccc(C)c2C)sc(C(C)=O)c1C`, the survival is 130%.
Then `CCC1CN(C(=O)C2CCN(S(=O)(=O)c3c(C)noc3/C=C/c3ccccc3F)CC2)c2cc(Cl)ccc2O1` (centres undefined), with 71%.
The value for `COc1ccc(-c2nc(S(=O)(=O)c3ccc(C)cc3)c(N3CCCCC3)o2)cc1` was 63%; that for `Cc1ccccc1NC(=O)c1c(NC(=O)Cc2ccccc2)sc2c1CCC2` was 48%; that for `Cc1cccc2sc(N3CCN(C(=O)CS(=O)(=O)c4ccc(F)cc4)CC3)nc12` was 73%.
On to `CCOc1ccc(-c2cnc(NCc3ccc(C(F)(F)F)cc3)n2C)cc1`, for which the survival is -12% (active).
Then `CCOCCCn1c(SCC(=O)OCC)nc2c(sc3ccccc32)c1=O`, with 136%; and `COc1cccc(CNC(=O)C(=O)Nc2c3c(nn2-c2ccccc2)CSC3)c1`, with 66%; and `CC(C)OC(=O)CSc1nnc(CNc2ccc(F)cc2)n1C1CCCCC1`, with 108%.
As to `CC(=O)C1=C(c2cccc([N+](=O)[O-])c2)N(C(C)=O)n2c(nnc2-c2ccc(C)cc2)S1`, the survival was 85%.
The value for `COc1ccc(OC)c(CNS(=O)(=O)c2ccc(-c3cc(C(F)(F)F)on3)s2)c1` was -6% (active); that for `COc1ccc(-c2n[nH]c3c2C(c2ccc(Cl)cc2Cl)NC3=O)cc1` (centres undefined) was 0% (active); that for `Cc1cn2c(=O)cc(COc3ccccc3NC(=O)c3ccco3)nc2s1` was 83%.
Then `CCOC(=O)Cn1c(=N)n(Cc2ccc(C(C)(C)C)cc2)c2ccccc21`, with 95%; and `COc1ccc(NC(=O)CS(=O)CC(=O)Nc2cc(OC)ccc2OC)cc1` (centres undefined), with 107%.
Then `Cc1ccc(C(=O)COC(=O)c2cccc(NC(=O)c3ccc(Cl)cc3Cl)c2)cc1`, with 81%; and `Cc1ccc2nc(CSc3nnc(NC(=O)COc4ccccc4)s3)cc(=O)n2c1`, with 63%.
With `CCOC(=O)c1nnn(C(CC)C(=O)Nc2ccc(F)cc2)c1C(=O)OCC` (centres undefined), the survival was 99%.
As to `Cc1cn2c(=O)cc(COC(=O)COc3ccc(F)cc3)nc2s1`, the survival was 81%.
Turning to `CCn1nc(C)c2c(-c3ccccc3)cc(=O)n(C(C)C(=O)NCc3ccc(C)cc3)c21` (centres undefined), the survival is 127%.
`CCOC(=O)c1c(NC(=O)c2ccc(C)c(C)c2)sc2c1CCCCC2`: the survival is 0% (active).
As to `O=C(COc1ccccc1)Nc1ccc(C(=O)OCc2cc(=O)n3nc(C4CC4)sc3n2)cc1`, the survival is 64%.
`Cc1ccc(Cl)cc1-n1ncc2c(NCc3ccc(F)cc3)ncnc21`: the survival was 73%.
Then `CCc1nc2sc3c(N4CCCCC4)ncnc3c2c2c1CCCC2`, with 136%; and `CC1CCN(c2nc3ccccc3nc2SCC(=O)Nc2ccccc2C(C)C)CC1`, with -16% (active).
As to `CCc1cccc(C)c1NC(=O)CN1CCCN(Cc2ccccc2Cl)S1(=O)=O`, the survival is 14% (active).
As to `CCc1ccc(NCc2cccn2-c2nnc(N3CCCCCC3)s2)cc1`, the survival was -1% (active).
Then `COc1ccc(-c2nc3sc(CCNS(=O)(=O)c4ccccc4)c(C)n3n2)cc1`, with 57%; and `CCN1CCC(N(Cc2cccc(OC)c2)C(=O)Nc2ccc(C)cc2Cl)CC1`, with 53%.
As for `Nc1cccc2c1C(=O)N(CC(=O)O)C2=O`, the survival was 104%.
Turning to `COc1ccccc1OCc1ccc(C(=O)NCc2ccncc2)o1`, the survival was 116%.
For `COc1cc(OC)c(OC)cc1CN1CCc2nc(N3CCN(C)CC3)ncc2C1`, the survival was 82%.
Then `COc1ccc(NC(=O)c2ccco2)cc1NC(=O)c1cc(Cl)ccc1OC`, with 65%.
Then `COc1cccc(-c2cnc(NCc3ccccc3Cl)n2C)c1`, with 70%; and `CCCn1c(N2CCN(Cc3ccc(Cl)cc3)CC2)nc2ccccc21`, with 123%; and `CC(C)c1cc(-c2nc(-c3cccc(Cl)c3)no2)n[nH]1`, with 131%.
As to `CCOc1ccc(-c2cn3c(n2)sc2cc(C(=O)NCCCN4CCCCC4)ccc23)cc1`, the survival is -1% (active).
In the case of `CCOC(=O)c1cnc(N2CCN(c3ccc(C)cc3C)CC2)c2ccccc12`, the survival is 112%.
The value for `CCCCCn1c(-c2cccc(C)c2)nc2ccccc21` was 11% (active); that for `CCOC(=O)c1c(-c2ccc(OC)cc2)oc2ccc(OCc3ccc(F)cc3F)cc12` was 42%.
Then `O=C(NCc1ccccc1Br)c1ccc2c(c1)nc1n2CCOC1`, with -3% (active); and `CC(=O)c1ccc(C(=O)N(Cc2cccnc2)c2nc3c(Cl)cccc3s2)cc1`, with 119%; and `CCN(CC)S(=O)(=O)c1ccc(C(=O)N2CC(=O)Nc3ccc(F)cc3C2c2ccccc2)cc1` (centres undefined), with 81%.
The value for `CCOC(=O)c1ccc(NC(=O)CN2c3ccccc3S(=O)(=O)c3ccccc32)cc1` was 121%; that for `CCCCN(CC)CCNC(=O)c1c(C)oc2ncnc(N3CCOCC3)c12` was 76%.
As for `CCOc1ccc(CC(=O)NCCc2csc3nc(-c4ccccc4F)nn23)cc1`, the survival was 119%.
In the case of `Cc1ccc(-c2nc3cccc(C)n3c2Nc2ccc3c(c2)OCO3)o1`, the survival is 22%.
The value for `O=C(/C=C/c1ccco1)OCCN1CCOCC1` was 92%; that for `COc1cccc(-c2ccc3c(N)c(C(=O)c4ccc(F)cc4)sc3n2)c1` was 10% (active); that for `O=C(CSC1=Nc2ccccc2C2=NC(CC(=O)NC3CCCCC3)C(=O)N12)Nc1ccc(F)cc1` (centres undefined) was 71%.
Then `COC(=O)C1=C(C)N(C(C)C)C(=O)C1(NC(=O)c1ccc(C(C)(C)C)cc1)C(F)(F)F` (centres undefined), with 65%; and `COc1ccccc1CNC(=O)Cn1cc2c(n1)-c1c(oc(C(=O)N3CCOCC3)c1C)CC2`, with 84%; and `CCC(=O)C1=C(c2ccc(F)cc2)N(C(=O)CC)n2c(nnc2C2CCCCC2)S1`, with 78%.
On to `CCOc1cc(C#N)c(NC(=O)c2ccc(OC)c(S(=O)(=O)N3CCCCC3)c2)cc1OCC`, for which the survival was 75%.
Then `CCOC(=O)C1CCN(S(=O)(=O)c2ccc3c(c2)NC(=O)C(C)C(=O)N3)CC1` (centres undefined), with 114%.
The value for `Cc1ccc(OCC(=O)Nc2nnc(SCc3cc(=O)n4cccc(C)c4n3)s2)cc1` was 64%; that for `Cc1cc2ncn(CCC(=O)Nc3ccccc3F)c2cc1C` was 105%; that for `CCOC(=O)c1c(Nc2cc(C)cc(C)c2)nnc(-c2ccccc2)c1-c1ccccc1` was 38%.
As to `Cc1ccc(C2=NN(CC(=O)NCCN(CC(C)C)CC(C)C)C(=O)CC2)cc1`, the survival was 129%.
As for `Cc1ccc2cccc(NC(=O)c3cccc4ccccc34)c2n1`, the survival was -10% (active).
The value for `CCOc1ccccc1CNS(=O)(=O)c1ccc2[nH]c(=O)ccc2c1` was 71%; that for `CC1CCN(c2nc(-c3ccc(Br)cc3)nc3ccccc23)CC1` was 105%.
`Cc1ccc2nc(COc3ccccc3NC(=O)C(C)(C)C)cc(=O)n2c1`: the survival is 66%.
On to `COC(=O)c1ccc(Cl)cc1NC(=O)N(C)CCc1c(C)nn(C)c1C`, for which the survival was 111%.
For the compound `COc1ccc(Cn2c(CNS(=O)(=O)c3ccc(Cl)s3)nc3cccnc32)cc1`, the survival is 78%.
Regarding `CCOC(=O)c1cnc2c(Cl)cc(Cl)cc2c1Nc1ccccc1OC`, the survival was 65%.
The value for `COc1ccc(NC(=O)Cn2c(=O)n(CCC(=O)NCCc3ccc(OC)c(OC)c3)c(=O)c3ccccc32)cc1Cl` was 92%.
Then `COc1ccc(C2=C(Nc3ccc(Br)c(C)c3)c3ccccc3C2=O)cc1`, with 20% (active).
The value for `CCOC(=O)c1cnc2ccc(OC)cc2c1Nc1ccc(OCc2ccccc2Cl)cc1` was 6% (active).
Consider `Cc1ccc(-n2c(SCc3ccccc3F)nc3[nH]ncc3c2=O)cc1C`, for which the survival was 80%.
The value for `CSc1nnc2n(-c3cccc(C)c3)c(=O)c3c4c(sc3n12)CCCC4` was 79%; that for `COC(=O)c1c(NC(=O)CCCOc2cccc(C)c2)sc2c1CCC(C)C2` (centres undefined) was 4% (active); that for `COC(=O)c1cc2oc3ccccc3c2n1CC(=O)Nc1ccc(C)cc1C` was 86%.
The value for `CCOC(=O)c1cnc2c(C)cc(C)cc2c1Nc1ccccc1OCC` was -1% (active); that for `COc1ccc(CCNC(c2ccc(F)cc2)c2nnc(-c3ccccc3Cl)o2)cc1OC` (centres undefined) was 49%.
As to `CCc1cccc(NC(=O)Cn2nc(-c3ccc(OC)cc3)ccc2=O)c1`, the survival is 59%.
Then `O=C(Nc1ccc(Cl)cc1)C1CCN(S(=O)(=O)c2ccc(Br)s2)CC1`, with 60%; and `CCOc1ccc(N(C)S(=O)(=O)c2ccc3c(c2)CCCN3C(C)=O)cc1`, with 75%; and `CCSc1oc(-c2ccco2)nc1S(=O)(=O)c1ccc(Br)cc1`, with 65%.
On to `O=C(Nc1cccc(C(F)(F)F)c1)c1ccc2snnc2c1`, for which the survival is 118%.
The value for `Cc1cccc(N2CCN(C(c3ccccc3)c3nnc(-c4ccccc4F)o3)CC2)c1C` (centres undefined) was 43%; that for `Cc1ccc(-c2cc(C(=O)O)n(Cc3ccccc3)n2)cc1` was 63%; that for `CC(=O)N1CCCc2cc(S(=O)(=O)N3CCCC(C(=O)Nc4ccc(C)c(F)c4)C3)ccc21` (centres undefined) was 73%.
The value for `COC(=O)c1c(NC(=O)COc2ccc(Cl)cc2)sc(C)c1C` was 73%; that for `COc1ccc(-c2cn3c(n2)sc2cc(C(=O)NCCCN4CCCCC4)ccc23)cc1` was 81%.
Then `CCN(CC)C(=O)CSc1nc2cc3c(cc2c(=O)n1CCCCCC(=O)NCc1ccc(OC)cc1)OCO3`, with -3% (active); and `COc1ccc(CCNc2nc(-c3ccc(OC)c(OC)c3)cc(C(F)(F)F)n2)cc1OC`, with 0% (active); and `Cc1ccc(NS(=O)(=O)c2ccc3nc(-c4ccccc4)[nH]c3c2)c(Cl)c1`, with 60%.

These data come from PubChem BioAssay AID463173 (ICCB-Longwood Screening Facility, Harvard Medical School, 2010).
